Two molecules from PubChem BioAssay AID1645850 (National Center for Advancing Translational Sciences (NCATS), 2021) can be followed below.

Inconclusive results are not listed. The source made the active and inactive calls. The call rests on the fitted dose curve; in most records, active means well fitted curve in the direction sought with a large enough effect in the repeat runs; inconclusive means weak or mixed curves, or another doubt; inactive means no such curve, though single readings can be large or run the other way.

This experiment can be described thus: Comparison of Janus kinase inhibitors to block the type I interferon pathway in human skeletal muscle cells: CTG Counterscreen. From the text:
Assay Submitter (PI): Travis B. Kinder Ph.D.
National Center for Advancing Translational Sciences (NCATS)
The family of Janus kinases (JAK1, JAK2, JAK3, TYK2) mediate signal transduction from cytokine receptors through phosphorylation and activation of intracellular signaling pathways and transcription factors. Small molecule antagonists of JAKs (jakinibs) have been developed with varying selectivity for the use in malignancies and immune regulation. […] We have assayed a library of 48 jakinibs for their ability to inhibit the JAK1/TYK2-dependent type I interferon (IFN) - major histocompatibility complex (MHC) class I pathway in human skeletal muscle cells genome-engineered to fuse a pro-luminescent HiBiT peptide to endogenous MHC class I.
The assay utilized CRISPR/Cas9 genome-engineered immortalized human myoblasts, C25cl48, where a pro-luminescent reporter HiBit was fused to the C-terminus of endogenous MHC class I allele HLA-B*08:01 (HLA-B HiBit myoblasts) (Kinder et al., 2020). […] After 24 hrs of treatment, cells were assayed by CellTiter-Glo Luminescent Cell Viability Assay (Promega) and luminescence measured by a ViewLux 1430 Ultra HTS (Perkin Elmer). […]
7; Detector; 5 sec; Measure luminescence with ViewLux 1430 Ultra HTS (Perkin Elmer). […]
For orientation: A counterscreen serves to expose hits that act by an unwanted route or on another target.

For the molecule `CC1CCCCCC(=O)c2c(O)cc(O)cc2CC(=O)O1` (configuration not stated), the result was inactive. Turning to `CC(C)(O)/C=C\C(=O)[C@](C)(O)[C@H]1[C@H](O)C[C@]2(C)[C@@H]3CC=C4[C@@H](C=C(O)C(=O)C4(C)C)[C@]3(C)C(=O)C[C@@]12C`, the molecule was called inactive.
